Screening results deposited in PubChem by The Scripps Research Institute Molecular Screening Center.
CHO-K1 Ca PAM: nonselective activator or artifact in parental CHO-K1 calcium assay | ATP EC20, Fluo-8 calcium fluorescence; 0% at ATP EC20, 100% at ATP max | activation, % at 3 µM | 360,000 tested, 0.02% active | AID 602247;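 active means activation above the run cutoff, the mean activation of all test compounds plus 3 SD, cut at about 40% in these data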;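 further: peak over basal fluorescence ratio in a 140 s read after ATP addition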
CHRM1 antagonist: human CHRM1 antagonism; 360,000 tested, 1.3% active; CHO-K1 hM1, Fluo-8 calcium fluorescence, ACh EC80 antagonist; P11229; inhibition, % at 3 µM;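 active means percent inhibition above its own plate's cutoff, namely the mean of that plate's compound wells plus 3 SD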;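 further: peak over basal fluorescence ratio during 140 s after agonist addition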
Target sequence (P11229 whole entry, looked up): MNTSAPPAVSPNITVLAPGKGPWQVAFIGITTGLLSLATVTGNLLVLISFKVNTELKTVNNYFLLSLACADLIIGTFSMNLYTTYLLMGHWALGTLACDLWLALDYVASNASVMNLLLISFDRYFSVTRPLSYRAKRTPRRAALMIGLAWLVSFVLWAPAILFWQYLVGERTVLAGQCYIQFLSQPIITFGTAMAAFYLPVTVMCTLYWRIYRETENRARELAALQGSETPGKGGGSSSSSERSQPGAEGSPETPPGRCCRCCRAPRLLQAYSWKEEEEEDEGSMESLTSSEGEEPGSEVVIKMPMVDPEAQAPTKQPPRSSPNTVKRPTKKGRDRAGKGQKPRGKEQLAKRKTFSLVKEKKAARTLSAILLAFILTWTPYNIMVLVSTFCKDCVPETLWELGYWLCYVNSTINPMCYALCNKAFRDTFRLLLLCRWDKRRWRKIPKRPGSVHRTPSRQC
CHO-K1 Ca ag: counter-screen for M1 agonists: effect in parental CHO-K1 cells. Fluo-8 calcium fluorescence; scaled to maximal ATP response, vehicle zero. activation, % at 3 µM. 360,000 tested, 0.48% active. AID 602248; in the data active means activation above about 15%;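 further: untransfected CHO-K1 host cells lacking M1 receptor as counterscreen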
CHRM1 agonist: human M1 muscarinic receptor agonism; CHO-K1 hM1, Fluo-8 calcium fluorescence, agonist mode; 0% DMSO, 100% acetylcholine EC100; activation, % at 3 µM; 360,000 tested, 0.33% active; AID 588814;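 active means activation above the run's mean compound activation plus 3 SD, cut at about 16% in these data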;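 further: peak over basal fluorescence ratio within a 140 s kinetic read after compound addition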
CHO-K1 Ca antag: M1 antagonist counterscreen hit in parental CHO-K1 cells; ATP-induced calcium, Fluo-8 fluorescence; inhibition, % at 3 µM; 360,000 tested, 0.6% active;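 active means inhibition above a per-plate cutoff, the plate's mean sample inhibition plus 3 SD, cut at about 24% in these data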
CHRM1 PAM: potentiates human M1 receptor response to acetylcholine; P11229; CHO-K1 hM1, Fluo-8 calcium fluorescence, ACh EC20; 0% = ACh EC20, 100% = maximal ACh; activation, % at 3 µM; 360,000 tested, 0.088% active; AID 588819; in the data active means activation above about 19%, passing the limit was not always enough
Hits are given with their value; i = inactive; nt = not tested or not shown. Shown are actives, neighbours in structure and some others; about 2.4% of the full set was active somewhere.

SMILES	CHO-K1 Ca PAM	CHRM1 antagonist	CHO-K1 Ca ag	CHRM1 agonist	CHO-K1 Ca antag	CHRM1 PAM
CN(C)c1ccc(-c2csc(C(O)c3ccc(F)cc3)n2)cc1 (stereo not drawn)	i	i	23.0	18.0	i	i
COc1cc(/C=N/N2C(=O)CSC2=S)cc(Br)c1O	i	38	48	55	i	i
CCNc1nc2c(c(=O)n(C)c(=O)n2C)n1Cc1ccc(Cl)cc1	i	29	i	i	i	i
Cn1cc(S(=O)(=O)N2CCOCC2)cc1C(=O)O	i	i	i	i	i	i
CCC(C)NCCOCCOc1cc(C)c(Cl)c(C)c1 (stereo not drawn)	i	53.7	i	i	i	i
CC(c1ccccc1)N1CC(C(=O)Nc2ccc(F)cc2)CC1=O (stereo not drawn)	i	i	i	i	i	i
CC1CCCC(C)N1CCCNC(=O)Cn1c(=O)c2cccn2c2cccnc21 (stereo not drawn)	i	i	i	i	i	i
CCn1cc(C(=O)O)c(=O)c2cnc(N3CCN(C(=S)Nc4ccccc4C(F)(F)F)CC3)nc21	i	i	i	i	i	i
CCCN1C=CC(=CC=C(C#N)C#N)C=C1	i	i	i	i	23.7	i
Cc1c(C(=O)OCC(=O)N2C(C)CCCC2C)oc2ccccc12 (stereo not drawn)	i	i	i	i	i	i
O=C(Nc1ccc(O)cc1)c1ccccc1OCc1ccccc1	i	i	16	i	i	i
COc1cc(C=C2C(=O)C=CC2=O)ccc1O	42.9	nt	i	nt	i	nt
CC(C)CN1Cc2ccccc2Oc2cc(Br)ccc2S1(=O)=O	41	i	i	29	i	i
CCc1ccc(/C(C)=N/NS(=O)(=O)c2ccc(OC)cc2)s1	i	i	i	i	i	i
FC(F)(F)c1ccc2c(c1)n(Cc1ccccc1)c1[n+]2CCCCC1	i	49.1	i	i	i	i
COc1cc(C2C3=C(CC(C)(C)CC3=O)N(C)C3=C2C(=O)CC(C)(C)C3)cc(Br)c1O	i	i	i	i	i	i
Nc1cccc(C(=O)NCCNC(=O)c2cccc(N)c2)c1	i	i	i	i	i	i
Cc1c(NC(=O)c2cc(CC(C)C)on2)c(=O)n(-c2ccccc2)n1C	i	i	i	i	i	i
CC(C)/C=C1\CC/C(=C\c2ccc(N(C)C)cc2)C1=O	i	46	29	52	29	i
CC(C)(C)OC(=O)NCCCCCNC(=O)c1[nH]cnc1C(=O)N[C@@H](CCCCNC(=O)OC(C)(C)C)C(=O)OC(C)(C)C	i	30.0	i	i	i	i
COc1ccccc1C(=O)N/C(=C\c1cn(S(=O)(=O)N(C)C)c2ccccc12)C(=O)N1CCCC1	i	i	i	i	i	i
COc1ccc(C)c2sc(N(CCCN(C)C)C(=O)c3ccc(S(=O)(=O)N4CCc5ccccc5C4)cc3)nc12	i	i	18.8	i	i	i
CC(NC(=O)CNC(=O)C1CCCCC1)c1ccc(S(N)(=O)=O)cc1 (stereo not drawn)	i	i	i	i	i	i
COc1ccc(C(C)=O)cc1COC(=O)CNC(=O)c1ccc(F)cc1	i	i	i	i	i	i
O=C(Cc1csc(NC(=O)Nc2cccc(Cl)c2)n1)NCc1ccccn1	i	i	i	i	i	i
SMILES	CHO-K1 Ca PAM	CHRM1 antagonist	CHO-K1 Ca ag	CHRM1 agonist	CHO-K1 Ca antag	CHRM1 PAM
Cc1ccc(C(=O)NC2CCCc3c2cnn3-c2ccc(F)cc2F)cn1 (stereo not drawn)	i	i	i	i	i	i
Cc1ccccc1C(=O)NNS(=O)(=O)c1ccc(F)cc1	i	i	i	i	24	i
COc1cccc(CN(C)C(=O)Cc2ccc(OC)c(S(=O)(=O)N3CCOCC3)c2)c1	i	i	i	i	i	i
O=C(NCCN1CCOCC1)c1ccccc1OCc1ccccc1	i	i	i	i	i	i
CCC(C)NCCOCCOc1ccc(Cl)cc1Br (stereo not drawn)	i	42.1	i	i	i	i
C=CC[C@@H](CC(=O)NCCO)C(=O)NC[C@H](OC(=O)[C@@H](CC=C)Cc1ccc(F)cc1)c1ccccc1	i	53.1	i	i	i	i
CN(C)CCCOc1ccc2c(c1)Sc1ccccc1CC2=O	i	i	i	24	i	i
Cc1ccc(OC(=O)CCS(=O)(=O)c2ccc(C)cc2)cc1	i	i	i	i	i	25
Cc1cc(C)c2cc(CN(CCO)C(=O)Nc3ccc(F)cc3)c(=O)[nH]c2c1	i	i	i	i	25.8	i
CCCc1ncc(C(=O)c2ccc(OC)cc2)n1C	i	i	19	i	i	i
CC(=O)c1ccc(NC(=O)CN2C(=O)/C(=C/C=C/c3ccccc3)SC2=S)cc1	i	i	i	i	i	i
COc1ccc(NC(=O)CN(C)C(=O)c2cc(-c3ccc(OC)cc3)nc3ccccc23)cc1	i	29.2	i	i	i	i
CCNc1nc(Oc2ccc(=O)n(-c3ccccc3)n2)nc(N(C)C)n1	i	i	i	i	i	i
CCn1c(=O)c(C(=O)NNC(=O)c2ccccc2Br)c(O)c2ccccc21	i	i	17	i	i	i
COC(=O)N1CCN(c2ccc(Cl)c(Cl)c2)CC1	i	i	i	i	i	i
CCN(CC(=O)Nc1c(F)cccc1F)C(=O)CCCc1cccs1	i	i	i	i	i	i
O=C(COc1coc(CN2CCN(c3ccccc3F)CC2)cc1=O)NCC1CCCO1 (stereo not drawn)	i	i	i	i	i	i
CC(C)Nc1ncnc2c1ncn2[C@H]1CN(Cc2cccnc2)C[C@@H](CO)O1	i	i	i	i	i	i
O=C1N/C(=C/c2cccn2-c2ccccc2)C(=O)N1Cc1ccc(F)cc1	i	i	i	i	i	i
COc1ccc(NC(=O)CN(C)C(=O)Cn2c(=O)oc3ccccc32)cc1	i	i	i	i	i	i
Cc1cc2ncn(C3CC(=O)N(C)C3=O)c2cc1C (stereo not drawn)	i	i	i	i	i	i
Cc1cc2n(n1)C(c1sccc1C)Nc1c(C)cccc1-2 (stereo not drawn)	i	i	i	i	25	i
CN(C)S(=O)(=O)N1CCC(Oc2cccc(C(=O)NC3CCCCCC3)c2)CC1	i	i	15	i	i	i
CN(C)c1ccccc1-c1cc(NC=O)c2ncc(-c3cccc(C(F)(F)F)c3)n2c1	i	i	i	i	i	i
Cc1ncc(CO)c2cc(S(=O)(=O)c3ccc(F)cc3)c(=O)oc12	i	22.8	i	i	i	i
CNS(=O)(=O)c1cccc(C(=O)NCC(C)(C)N2CCCCC2)c1	i	i	i	i	i	i
C[C@@]12C(=O)Nc3ccc(Cl)cc3C(=O)N1[C@H]1c3ccccc3OC[C@@H]1[C@@H]2c1ccccc1	i	33	i	i	i	i
Cc1cc(C)c2c(=O)[nH]c(SCC(=O)N3CCCCC3)nc2n1	i	i	i	i	i	i
